# Source: PubChem BioAssay (several laboratories)
# CYP2C9 inhib = inhibitors of human CYP2C9; P11712; CYP2C9 Supersomes, luciferin-H conversion, luminescence; inhibition, % at 5 µM; 96,000 tested, 20% active; AID 777;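 active = blocking of liver enzyme CYP2C9 beyond about 50% at 5 µM, limit read from the data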
# CYP2C9 act = activators of human CYP2C9. P11712. recombinant CYP2C9, luciferin-H conversion, luminescence; stronger effect = higher value; factor 1 = untreated enzyme, 0 = blocked. activation factor at 5 µM. 96,000 tested, 1.4% active;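 active = activation factor of 2 or more for CYP2C9 at a 5 µM dose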;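 also: 0 = sulfaphenazole-blocked wells and 1 = vehicle-only wells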
# CYP2C19 activ = increases human CYP2C19 enzyme activity | 96,000 tested, under 10 active | P33261 | activation factor at 5 µM | recombinant CYP2C19, luciferin-H EGE luminescence; stronger effect = higher value; 0 = fully inhibited enzyme, 1 = untreated enzyme | AID 1025;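 active = activation factor of at least 2 at 5 µM in the primary screen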;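 also: 0 = wells with 2.5 mM tranylcypromine and 1 = vehicle-only wells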
# Target sequence (P33261 whole entry, looked up): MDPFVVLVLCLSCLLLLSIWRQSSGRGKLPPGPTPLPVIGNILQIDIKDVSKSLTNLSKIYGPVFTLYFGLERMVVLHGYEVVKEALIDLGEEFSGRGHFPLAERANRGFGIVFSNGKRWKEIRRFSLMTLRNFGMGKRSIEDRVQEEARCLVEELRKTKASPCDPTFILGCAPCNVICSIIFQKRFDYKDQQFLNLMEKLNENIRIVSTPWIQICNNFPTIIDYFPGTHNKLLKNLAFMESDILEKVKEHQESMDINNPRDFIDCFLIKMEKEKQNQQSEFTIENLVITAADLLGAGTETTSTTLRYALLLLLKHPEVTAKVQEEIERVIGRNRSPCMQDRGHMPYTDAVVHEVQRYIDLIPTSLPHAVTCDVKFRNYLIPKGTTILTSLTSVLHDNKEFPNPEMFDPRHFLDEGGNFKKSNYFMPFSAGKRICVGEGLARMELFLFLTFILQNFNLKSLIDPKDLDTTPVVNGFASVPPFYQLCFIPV
# CYP2C19 inh = blocks human cytochrome P450 2C19; 96,000 tested, 21% active; inhibition, % at 5 µM; CYP2C19 Supersomes, luciferin-H EGE luminescence, 30 min;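 active = CYP2C19 inhibition above a set limit at 5 µM in the primary screen, cut at about 50% in these data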;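 also: plate controls were negative control wells for no effect and 2.5 mM tranylcypromine positive control for full effect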
# Measles CPE = protection of cells from measles virus. Measles virus-infected cells, CPE protection, absorbance. protection (pct of control), % at 4 µM. 140,000 tested, 1.5% active. AID 841; in the data active = protection mostly above about 24%, no sharp cut-off; inactive = mostly below about 26%
# The depositor's hits bear a star; . = no result shown. Rows were chosen to be rich in hits. Some 22% of all compounds tested hit in one or more screens of this group.
SMILES,CYP2C9 inhib,CYP2C9 act,CYP2C19 activ,CYP2C19 inh,Measles CPE
COc1ccccc1/C=C/C(=O)c1c2c(c(C)[nH]c1=O)CCCC2,-128,2.3*,0.8,23,19
COc1ccccc1/C=C/C=N/N1CCN(Cc2ccccc2)CC1,.,.,.,.,5
CCOc1ccc(NC(=O)Nc2cc(C)ccc2F)cc1,14,0.9,0.3,75*,5
O=C(OCc1nnc(-c2ccccc2)o1)C1CCN(S(=O)(=O)c2cccs2)CC1,79*,0.2,0.6,38,1
O=C1NC(c2ccccc2)=C(c2nc3ccccc3s2)C(c2ccc(F)cc2)N1 (centres undefined),50*,0.5,0.5,55*,7
O=C(c1cccc(F)c1)N1CCN(C(=O)c2cc(-c3ccc(Cl)cc3Cl)on2)CC1,39,0.6,0.2,80*,3
COc1ccc(-c2cc(-n3c(C(F)(F)F)nc4ccccc43)n(CCC#N)n2)cc1,72*,0.3,0.4,63*,8
O=C(COC(=O)c1ccccc1C(=O)N1CCN(c2ccccc2)CC1)Nc1ccc(F)cc1,91*,0.1,0.3,72*,3
O=C(c1ccco1)N1CCN(c2ccc(S(=O)(=O)N3CCCC3)cc2)CC1,14,0.9,1.1,-12,5
CCOC(=O)C1=C(C)NC(C)=C(C(=O)OCC)C1c1cc2ccc(C)cc2[nH]c1=O,54*,0.5,0.7,25,3
COC(=O)c1ccc(NC(=S)NC2CCCCC2C)cc1 (centres undefined),.,.,.,.,14
CNC(=S)SCCOc1ccccc1C,.,.,.,.,5
COc1ccc2ccccc2c1C1CC(=O)N2CN(C)CSC2=C1C#N (centres undefined),46,0.5,0.9,9,17
COc1ccccc1N(C(=O)c1snc(C(N)=O)c1N)C(C(=O)NC1CCCC1)c1ccco1 (centres undefined),40,0.6,0.4,62*,13
Cc1ccc(S(=O)(=O)c2cc(C#N)c(=O)[nH]c2N)cc1,23,0.8,1,-5,22
O=C(NNc1nc2ccccc2s1)Nc1ccccc1,.,.,.,.,20
O=C(COC(=O)c1cc(S(=O)(=O)N2CCc3ccccc3C2)ccc1Cl)NCc1ccco1,66*,0.3,0.6,40,10
Cc1nc2sc(C(c3cccs3)N3CC(C)CC(C)C3)c(O)n2n1 (centres undefined),-14,1.1,0.3,67*,15
CCOC(=O)COc1c(C=O)cc(Br)cc1OC,-98,2*,0.4,56*,11
O=C(Nc1ncnc2sc3c(c12)CCC3)c1ccco1,-139,2.4*,0.6,44,10
COc1cc2c(cc1OC)CN(C(=O)CSc1nnc3scc(-c4ccccc4)n13)CC2,.,.,.,.,4
COc1ccc(C(=O)N/N=C/c2ccc(OC(=O)c3ccccc3)cc2)cc1,.,.,.,.,4
N#Cc1cncc(-c2ccc3c(c2)OCCOCCOCCOCCOCCO3)n1,.,.,.,.,4
NC(=O)c1sc2nc3c(c(-c4cccnc4)c2c1N)CCC3,.,.,.,.,-2
CCOc1ccc(NC(=O)Cn2nnc(-c3ccccc3F)n2)cc1,3,1,1,-4,14
SMILES,CYP2C9 inhib,CYP2C9 act,CYP2C19 activ,CYP2C19 inh,Measles CPE
O=C(OCc1cc2ccccc2[nH]c1=O)C1CCCCC1,96*,0,0.1,89*,8
O=C1CC(N2CCC(O)(c3ccc(Br)cc3)CC2)C(=O)N1c1ccc(Cl)cc1 (centres undefined),.,.,.,.,21
Cc1c(N=Cc2ccncc2)c(=O)n(-c2ccccc2)n1C,-13,1.1,0.3,66*,3
COc1ccc(N2CCN(C(=O)c3ccc(N4C(=O)NC5CC4(C)Oc4ccccc45)cc3)CC2)cc1 (centres undefined),26,0.7,0.6,44,3
CCOC(=O)c1c(C)n(C)c2c(C)cc(O)c(OC(C)=O)c12,-32,1.3,1.1,-12,10
COc1cccc(-c2nc(NC(C)(C)C)c3ccccc3n2)c1O,84*,0.2,0.7,31,11
CC(=O)Nc1ccc(S(=O)(=O)N2CCC(c3nc4ccccc4[nH]3)CC2)cc1,68*,0.3,0.5,48,21
O=C(CSc1nnnn1C1CCCC1)Nc1ccc(F)cc1,10,0.9,0.7,31,4
Cc1ccc(CC2CC(=O)N(c3ccc(Cl)cn3)C2=O)cc1 (centres undefined),39,0.6,0.4,58*,5
O=C1CC(N2CCN(c3ccc(S(=O)(=O)N4CCCC4)cc3)CC2)C(=O)N1c1ccc(F)cc1 (centres undefined),34,0.7,0.8,16,7
